# Where “and” joins values, the source holds several entries; their conditions need not be identical. Equal entries are not always repeated. Results filed as inconclusive are left out. Where a call stands in place of a potency, no number is given. Some structures have more than one record in an assay (separate samples or runs), and their calls can disagree. Calls of active or inactive are those of the source. Calls follow the shape of the dose curve; as a rule, active = well fitted inhibition curve with a large enough effect in the repeat runs; inconclusive = weak or mixed curves; inactive = no such curve, though single readings can be large or run the other way.
# Target: Cytochrome P450 2C9 (Homo sapiens) (UniProt P11712)
# Sequence (P11712 whole entry, looked up): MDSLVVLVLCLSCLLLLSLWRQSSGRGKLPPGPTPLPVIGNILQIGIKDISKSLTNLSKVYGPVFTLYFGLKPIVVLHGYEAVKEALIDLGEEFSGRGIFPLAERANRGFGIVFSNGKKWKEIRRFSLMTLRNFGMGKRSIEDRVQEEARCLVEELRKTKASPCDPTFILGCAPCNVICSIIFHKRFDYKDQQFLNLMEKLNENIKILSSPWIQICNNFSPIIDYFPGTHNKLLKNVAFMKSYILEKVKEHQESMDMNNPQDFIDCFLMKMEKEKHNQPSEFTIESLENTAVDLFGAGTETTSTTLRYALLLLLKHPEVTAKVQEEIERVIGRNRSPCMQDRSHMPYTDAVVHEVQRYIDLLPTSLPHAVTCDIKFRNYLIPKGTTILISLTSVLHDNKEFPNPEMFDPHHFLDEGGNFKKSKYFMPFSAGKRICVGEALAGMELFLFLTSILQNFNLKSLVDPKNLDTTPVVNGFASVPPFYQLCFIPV
# Test: Cytochrome P450 Family 2 Subfamily C Member 9 (CYP2C9) small molecule antagonists: luciferase reporter qHTS assay (AID 1671198); also: nearly all actives have a fitted effect of over 50% in size
# Conditions: P450-Glo CYP2C9 enzyme assay, luciferin luminescence; series mostly up to 115 µM
# Text: U.S. Tox21 Program National Center for Advancing Translational Sciences [NCATS] U.S. Environmental Protection Agency [EPA] National Institutes of Environmental Health Sciences [NIEHS] National Toxicology Program [NTP] U.S. Food and Drug Administration [FDA] Tox21 Assay Overview: Cytochrome P450 (CYP) enzymes are membrane-bound hemeproteins that play a key role in metabolism of drugs and xenobiotics. Evaluation of the effect of chemicals on CYP isozymes is useful to minimize the adverse drug reactions and toxicities in drug development process. Tox21 chemicals were tested for their effect on CYP enzyme activities by using P450-Glo (TM) screening systems (Promega Corporation, Madison, WI). These systems provide a luminescent method containing proluciferin substrates and are converted to luciferin products by CYP isozymes. The luciferin products formed are detected with a luciferin detection reagent, and the amount of light produced is proportional to CYP activity. P450-Glo (TM) CYP2C9 screening system (Catalog. No. V9790) was used to detect the compounds that interfere in CYP2C9 activity.
# Tox21 Assay Protocol Summary: Two ul of enzyme-substrate mix was dispensed into medium binding white/solid 1536-well plates (Greiner Bio-One North America Inc., Monroe, NC) using a BioRaptr Flying Reagent Dispenser (FRD, Beckman Coulter, Brea, CA). […] The assay plates were incubated at room temperature for 10 min. Then 2 ul of NADPH regeneration solution was added to each well of the assay plates using an FRD and incubated at 37C for 1 h. The reaction was stopped by adding 4 ul of detection reagent using an FRD and after 20 min incubation at room temperature the luminescence signal was measured using a ViewLux plate reader (Perkin Elmer, Shelton, CT). Data were expressed as relative luminescence units.
# Potency is read from the fitted curve at half-maximal effect.
row,Structure (SMILES),Potency
1,CC1COC(=O)O1 (stereo not given),inactive
2,c1cnc2cc3c(cc2n1)C1CNCC3C1,inactive
3,Cc1ccc(S(=O)(=O)Oc2ccc(N=Nc3ccc(-c4ccc(N=Nc5c(O)ccc6cc(S(=O)(=O)O)cc(S(=O)(=O)O)c56)c(C)c4)cc3C)cc2)cc1,35.7 µM (active) and 26 µM (active)
4,CCCCCCCCCCCCCC[P+](CCCC)(CCCC)CCCC,28.1 µM (active) and 50.2 µM (active)
5,COC(=O)/C=C/c1ccccc1,inactive
6,CC(=O)O[C@]1(C(C)=O)CC[C@H]2[C@@H]3C[C@H](C)C4=CC(=O)CC[C@]4(C)[C@H]3CC[C@@]21C,3.99 µM (active) and 13.8 µM (active)
7,Nc1cc(S(=O)(=O)O)cc2cc(S(=O)(=O)O)cc(O)c12,39.9 µM (active)
8,CC(=O)CC(C)=O,inactive
9,COc1ccc(CCN(C)CCCC(C#N)(c2ccc(OC)c(OC)c2)C(C)C)cc1OC (stereo not given),inactive
10,C=CC(=O)OCCCCCCOC(=O)C=C,64.1 µM (active) and 56.4 µM (active)
11,CCC[C@H](N[C@@H](C)C(=O)N1[C@H](C(=O)O)C[C@@H]2CCCC[C@@H]21)C(=O)OCC,inactive
12,Oc1ccc(Cl)cc1Cc1cc(Cl)ccc1O,8.11 µM (active) and 5.64 µM (active) and 4.9 µM (active)
13,CCCCC/C=C/CC1CC(=O)OC1=O (stereo not given),inactive
14,COc1ccc(COC(C)=O)cc1,inactive
15,CC[C@@H](N)CO,inactive
16,O=C(Oc1ccccc1)c1ccccc1O,35.6 µM (active) and 24.5 µM (active)
17,Clc1ccc2c(c1)C(N1CCNCC1)=Nc1ccccc1O2,17.8 µM (active) and inactive
18,O=Cc1ccc(Cl)cc1,inactive
19,c1ccc2cc3c(ccc4ccccc43)cc2c1,25.2 µM (active)
20,Cc1ccnc2c1NC(=O)c1cccnc1N2C1CC1,inactive

row,Structure (SMILES),Potency
1,[Cl][In]([Cl])[Cl],inactive
2,N[C@@H]1CONC1=O,inactive
3,CNC1(C)C2CCC(C2)C1(C)C (stereo not given),inactive
4,CCC(C)(Oc1ccc(C2(c3ccc(OC(C)(CC)C(=O)O)cc3)CCCCC2)cc1)C(=O)O (stereo not given),inactive
5,Oc1c(Cl)cc(Cl)c(Cl)c1Cc1c(O)c(Cl)cc(Cl)c1Cl,2 µM (active) and 3.56 µM (active) and 1.74 µM (active)
6,CCCCCCCCCCCC[N+](C)(C)C,inactive
7,CC1=CC(=O)c2ccccc2C1=O,22.4 µM (active) and 13.8 µM (active)
8,COc1ccc(Cc2cnc(N)nc2N)cc1OC,inactive
9,CCc1ccc(C(c2ccc(CC)cc2)C(Cl)Cl)cc1,14.4 µM (active) and 12.6 µM (active)
10,C=CC(=O)OCCCCCCCC,inactive
11,NC(N)=Nc1nc(CSCC/C(N)=N/S(N)(=O)=O)cs1,inactive
12,NC(=Nc1ccccc1)Nc1ccccc1,89.4 µM (active) and inactive
13,COC(c1ccccc1)(c1ccccc1)[C@H](Oc1nc(C)cc(C)n1)C(=O)O,inactive
14,CCCCCCC(O)CCCCCCCCCCC(=O)O (stereo not given),inactive
15,OCC(CO)N[C@H]1C[C@](O)(CO)[C@@H](O)[C@H](O)[C@H]1O,inactive
16,Cc1cccc([N+](=O)[O-])c1C(=O)O,inactive
17,c1ccc2n[nH]nc2c1,inactive
18,Cc1cc(Cc2cc(C)cc(C(C)(C)C)c2O)c(O)c(C(C)(C)C)c1,3.57 µM (active) and 3.56 µM (active)
19,C=C(C)C1CC=C(C)C(OC(C)=O)C1 (stereo not given),inactive
20,CCCCOCCOC(=O)c1ccccc1C(=O)OCCOCCCC,6.95 µM (active) and 7.1 µM (active)
